ELG1 DNA repair: qHTS screen for small molecules that inhibit ELG1-dependent DNA repair in human embryonic kidney (HEK293T) cells expressing luciferase-tagged ELG1 | 330,000 compounds, 2.3% hits | HEK293T ELG1-luciferase reporter, luminescence, 16 h; DNA damage induced by 5-fluorouridine | Potency, µM (titrated, usually from 46.1 µM), usual class: inhibitors | AID 504467, 2011; also: nearly all actives have a fitted effect of over 55% in size
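Reporter activity after DNA damage by 5-fluorouridine is monitored. Compound-treated cells incubate 16 hr at 37 °C, then ONE-Glo is added for 30 min before luminescence reading.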
VP16 counter: VP16 counterscreen qHTS for inhibitors of ROR gamma transcriptional activity. Drosophila S2 Gal4-VP16 UAS-luciferase, luminescence, 20 h. Potency, µM (top dose mostly 53.6 µM), actives largely listed as inhibitors. 310,000 compounds, 3.5% hits;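 also: Gal4-VP16 expression switched on by copper sulfate through the metallothionein promoter; nearly all actives have a fitted effect of over 50% in size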
Coupling enz: qHTS Assay for Inhibitors of Fructose-1,6-bisphosphate Aldolase from Giardia Lamblia: Coupling assay counterscreen; 290,000 compounds, 0.67% hits; coupling enzyme system counterscreen, AmpLite Red fluorescence; AID 2472, 2010; activity change, negative = inhibition, % at 58.2 µM, hits read low; in the data active = activity change below about -30%
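Coupling enzymes only (glyceraldehyde-3-phosphate) + compound, at 57.5 uM final, 10 min RT; add substrate/coupling/AmpLite Red mix, 20 min RT; fluorescence ex 525/em 598 nm. Actives flag coupling-system interference.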
RORg inh: qHTS for inhibitors of ROR gamma transcriptional activity; 310,000 compounds, 5.4% hits; Drosophila S2 Gal4-RORgamma UAS-luciferase reporter, 20 h; Potency, µM (titrated, usually from 53.6 µM), hits mostly inhibitors; also: nearly all actives have a fitted effect of over 60% in size
Target sequence (P51450 whole entry, looked up, the tested form may be a part): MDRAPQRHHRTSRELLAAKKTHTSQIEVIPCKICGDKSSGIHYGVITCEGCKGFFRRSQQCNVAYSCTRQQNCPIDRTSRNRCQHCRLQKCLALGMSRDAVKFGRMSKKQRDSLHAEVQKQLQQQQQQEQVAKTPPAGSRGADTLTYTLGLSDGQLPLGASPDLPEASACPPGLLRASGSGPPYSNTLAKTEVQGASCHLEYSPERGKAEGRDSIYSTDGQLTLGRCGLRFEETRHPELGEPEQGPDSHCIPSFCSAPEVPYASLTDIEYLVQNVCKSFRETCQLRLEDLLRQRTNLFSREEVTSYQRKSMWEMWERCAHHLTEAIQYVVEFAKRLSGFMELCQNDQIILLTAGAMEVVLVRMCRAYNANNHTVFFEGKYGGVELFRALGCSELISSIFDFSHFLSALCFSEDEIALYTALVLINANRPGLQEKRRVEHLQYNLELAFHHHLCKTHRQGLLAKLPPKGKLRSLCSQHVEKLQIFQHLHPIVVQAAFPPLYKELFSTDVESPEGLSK
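Using a luciferase readout, inhibitors were identified by reduced reporter activity in Drosophila cells coexpressing a copper-inducible Gal4–ROR gamma fusion and UAS-driven Photinus luciferase, incubated 20 hr after 700 uM copper sulfate.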
TSHR antag: Antagonists of the Thyroid Stimulating Hormone Receptor: HTS campaign. Thyrotropin receptor (Homo sapiens), P16473. TSHR-expressing cells, TSH-stimulated cAMP HTRF, 2 h; active compounds read low. activity change, negative = inhibition, % at 11.5 µM. 330,000 compounds, 0.2% hits;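 active = activity change below a set negative limit, meaning inhibition stronger than a set level, cut at about -70% in these data; inconclusive = activity change between two set negative limits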
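Antagonism was scored as loss of TSH-driven cAMP in TSHR cells, stimulated with 4nM TSH (EC80) for 2 hours at 37 deg C and detected by homogeneous HTRF competition immunoassay.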
Of the large screens only hits and unclear results are named; the others gave an inactive call. Sampled rows, rich in hits. Any-hit rate of the full collection: about 8%. Unless noted, calls follow the shape of the dose curve; as a rule, active = well fitted curve in the direction sought with a large enough effect; inconclusive = small, poorly fitted or top-dose-only effect, or another doubt; inactive = no such curve, though single readings can be large; an effect the other way counts as inactive or inconclusive.

C[C@H]1[C@H](C)CC[C@]2(C(=O)O)CC[C@]3(C)C(=CCC4[C@@]5(C)C[C@@H](O)[C@H](O)[C@@](C)(CO)[C@@H]5CC[C@]43C)[C@H]12 (stereo partly drawn)	RORg inh 11µM (no result: ELG1 DNA repair, TSHR antag)
C/C(=N/NC(=O)C(=O)N/N=C(/C)c1ccccc1)c1ccccc1	none
Cc1ccc(/C(N)=N/OC(=O)c2ccco2)cc1	ELG1 DNA repair inconclusive, VP16 counter inconclusive, RORg inh inconclusive
Cc1ccc(-n2cc(CN3CCN(C(=O)c4ncn[nH]4)CC3)c(-c3ccc(F)cc3)n2)cc1	ELG1 DNA repair 21µM
FC(F)Oc1ccc(NC(=S)N2CCN(Cc3ccccc3)CC2)cc1	RORg inh inconclusive
CCOC(=O)c1cc(-c2ccc3c(c2)OCCO3)nc2c1c(C)nn2CCC#N	ELG1 DNA repair 6.51µM
COc1ccc(CNc2nc(=S)[nH]c3cc(OC)c(OC)cc23)cc1	VP16 counter inconclusive, RORg inh 16µM
CCOc1cc(C2C3=C(CC(C)(C)CC3=O)OC3=C2C(=O)CC(C)(C)C3)cc([N+](=O)[O-])c1O	none
COc1cccc(/C=N/NC(=O)N/N=C/c2cccc(OC)c2O)c1O	ELG1 DNA repair inconclusive
O=C(NCc1cccc(C(F)(F)F)c1)C1CCCN(c2cnccn2)C1 (stereo not drawn)	none
O=C1/C(=C/c2cccnc2)SC(=S)N1c1ccc(F)cc1	RORg inh 11.2µM
CCC(O)C1CCN(C(=O)c2cc(COc3ccc(F)cc3F)on2)CC1 (stereo not drawn)	none (no result: Coupling enz)
CCc1ccc(NC(=S)NCc2ccccc2)cc1	ELG1 DNA repair inconclusive, VP16 counter inconclusive, RORg inh 2.2µM
Cc1ccc(C(=O)/C=C/c2ccc3ncccc3c2)cc1	ELG1 DNA repair inconclusive, VP16 counter inconclusive, RORg inh inconclusive
CCOCc1c(C(=O)NC2=Nc3ccccc3NC(CC)=C2C(=O)OCC)oc2ccccc12	ELG1 DNA repair 8.2µM
CCCc1nc2ccccc2c(=O)n1/N=C/c1ccc(O)cc1	ELG1 DNA repair 11.6µM
COc1cccc(-c2nnc3sc(C4CCCCC4)nn23)c1	ELG1 DNA repair 4.6µM
Fc1ccc(NC(=S)NCc2ccccn2)cc1	VP16 counter inconclusive, RORg inh 10µM
Fc1ccc(-n2c(-c3ccc4c(c3)OCO4)n[nH]c2=S)cc1Cl	ELG1 DNA repair inconclusive, VP16 counter inconclusive, RORg inh inconclusive
O=C(OC1Cc2c(O)cc(O)cc2OC1c1cc(O)c(O)c(O)c1-c1c(C2Oc3cc(O)cc(O)c3CC2OC(=O)c2cc(O)c(O)c(O)c2)cc(O)c(O)c1O)c1cc(O)c(O)c(O)c1 (stereo not drawn)	none (no result: ELG1 DNA repair, TSHR antag)
Cc1ccccc1OCCCCn1cnc2ccccc21	ELG1 DNA repair inconclusive, VP16 counter 10µM
O=C1CCCc2ccccc2N1Cc1c(Cl)cccc1Cl	VP16 counter inconclusive, RORg inh 1.78µM
CC(C)COc1ccc(Cc2cnc(N)nc2N)cc1	none
CCOc1ccc(S(=O)(=O)NCCC(=O)NCc2ccc(OC)c(OC)c2)cc1	none (no result: VP16 counter, Coupling enz, RORg inh)
O=c1c2ccccc2[nH]c(=S)n1-c1cccc(S(=O)(=O)N2CCCC2)c1	VP16 counter inconclusive, RORg inh 3.2µM
CC(C)C(=O)Nc1cccc(NC(=S)NC(=O)c2ccc([N+](=O)[O-])cc2)c1	VP16 counter inconclusive, RORg inh 11µM (no result: Coupling enz)
CC(=O)OC[C@@H]1O[C@H](C/C=N\O[C@@H]2O[C@H](COC(C)=O)[C@@H](OC(C)=O)[C@H](OC(C)=O)[C@H]2OC(C)=O)C=C[C@@H]1OC(C)=O	none (no result: ELG1 DNA repair, TSHR antag)
COCC(=O)N(Cc1ccc(OC)cc1)Cc1nc2ccccc2c(=O)[nH]1	none (no result: VP16 counter)
CC1=CC2=NC(=O)/C(=C/c3cccn3Cc3ccccc3)C(=N)N2O1	VP16 counter inconclusive, RORg inh 13µM
Cc1nn2c(NCCN(C)C)c3c(nc2c1-c1ccccc1)CCCC3	ELG1 DNA repair inconclusive, VP16 counter 0.45µM, RORg inh inconclusive
OCC[C@@H]1C[C@@H](O)[C@H](O)[C@]2(CCc3ccccc3CO2)O1	none
CC(C)C(NC(=O)C(Cc1ccc(O)cc1)NC(=O)C(NC(=O)C(F)(F)F)C(C)C)C(=O)O (stereo not drawn)	none (no result: ELG1 DNA repair, TSHR antag)
CNC(=S)N1N=C(c2ccc(C)cc2)CC1c1cc(OC)ccc1OC (stereo not drawn)	RORg inh 13µM
